Records with an inconclusive call do not appear. Unmarked numbers belong to inactive results. Calls of active or inactive are those of the source. Calls come from the whole dose curve; as a rule, active = well fitted activation curve with a large enough effect in the repeat runs; inconclusive = weak or mixed curves; inactive = flat fitted curve, though single readings scatter.
% is set by controls: 0 for no effect and ±100 for the full control effect.

A short description of this experiment: A CellTox Green Cytotoxicity Assay to monitor cytotoxicity in HepG2 cells - 16 hour (AID 1224876). Note: nearly all actives have a fitted effect of over 45% in size. The conditions noted are these: CellTox Green fluorescence; series mostly up to 76.8 µM. The text has this:
National Center for Advancing Translational Sciences [NCATS]
NIH Chemical Genomics Center [NCGC]
U.S. Environmental Protection Agency [EPA]
National Institutes of Environmental Health Sciences [NIEHS]
National Toxicology Program [NTP]
Cell-based models are critical for drug discovery. Determining the natural cytotoxic effects resulting from test compounds is an essential research activity. A CellTox Green Cytotoxicity Assay to monitor cytotoxicity in real time of continues cell culture during 40 hours of the compound treatment was used to screen Tox21 10K library compounds in HepG2 cells. CellTox Green Cytotoxicity Assay is a nonlytic, homogeneous, biofluorescent method to measure cytotoxicity in cell culture after experimental manipulation. The assay system uses a proprietary asymmetric cyanine dye that is excluded from viable cells but preferentially stains the dead cell's DNA. […] Viable cells produce no appreciable increases in fluorescence. Therefore, the fluorescence signal produced by the binding interaction with dead cell DNA is proportional to cytotoxicity.
The mixture of HepG2 cell suspension and reagents were dispensed at 600cells/6 ul/well in 1536-well tissue culture treated black solid bottom plates using a Multidrop dispenser. After the assay plates were incubated at a 37 C/5% CO2 incubator for 5 hours, 23 nL of compounds dissolved in DMSO, positive and negative controls was transferred to the assay plate by a pintool work station. The plates were incubated at 37 C for 40 hours. The fluorescence intensity were measured at 0h, 8h, 16h, 24h, 32h and 40h time points using ViewLux plate reader during compound treatment.
Take `CN(CCOc1ccc(NS(C)(=O)=O)cc1)CCc1ccc(NS(C)(=O)=O)cc1`: the outcome was inactive.
Turning to `O=C(CCN1CCN(CCO)CC1)N1c2ccccc2Sc2ccc(C(F)(F)F)cc21`, the outcome was inactive.
Same read-out and setting: the same measure for `Nc1ccc2cc(S(=O)(=O)O)cc(O)c2c1`: “inactive”; for `CNS(=O)(=O)CCc1ccc2[nH]cc(C3CCN(C)CC3)c2c1`: “inactive”.
Take `CCCCCCCCOS(=O)(=O)O`: the compound was classed as inactive.
Take `CCCCCCOC(=O)CC`: the result was inactive.
Regarding `C#CC(C)N(C)C(=O)Nc1ccc(Cl)cc1` (stereo not given), the compound was called inactive.
As for `CC(=O)Nc1ccc(S(=O)(=O)Nc2ccc([N+](=O)[O-])cc2)cc1`, the outcome was inactive.
For `O=C(OCC(O)CO)c1ccccc1Nc1ccnc2c(C(F)(F)F)cccc12` (stereo not given), the outcome was inactive.
Still for that read-out and setting: under `C[C@@H]1O[C@@H](O[C@@H]2[C@@H](O)[C@H](OCCc3ccc(O)c(O)c3)O[C@H](CO[C@@H]3O[C@H](CO)[C@@H](O)[C@H](O)[C@H]3O)[C@H]2OC(=O)/C=C/c2ccc(O)c(O)c2)[C@H](O)[C@H](O)[C@H]1O` stands “inactive”.
As for `O=C(Nc1ccc(Cl)c(Cl)c1)C1CC1`, the result was inactive.
Take `CCC(CC)CO`: the result was inactive.
With `CCCC/C=C/C=C\C=O`, the compound was called inactive.
As to `CCCCCCCC/C=C\CCCCCCCC(=O)OCCCC`, the cytotoxicity increase was -7.79% [at 15.8 µM].
In the case of `COc1nccnc1NS(=O)(=O)c1ccc(N)cc1`, the outcome was inactive.
Consider `CCCCOC(=O)c1ccccc1`, for which the outcome was inactive.
As to `NCCS`, the compound was called inactive.
Still for that read-out and setting: under `CCCCN` stands “inactive”; under `CCc1ccc(C=O)cc1`, “inactive”; under `COCCc1ccc(OCC2CO2)cc1` (stereo not given), “inactive”.
On to `CC(C)(C)OC(=O)c1ccc(O)cc1`, for which the compound was called inactive.
Take `CCCCCCCCC(=O)Cl`: the result was inactive.
In the case of `CCCCCCOc1ccccc1C(N)=O`, the result was inactive.
Turning to `Oc1ccccc1-c1nnco1`, the outcome was inactive.
`CC(=O)NCCCCCC(=O)O`: the result was inactive.
Same read-out and setting: under `O=C1c2ccccc2C(=O)C1c1ccccc1` stands “inactive”; under `O=C(/N=N/C(=O)OCc1ccccc1)OCc1ccccc1`, “inactive”.
In the case of `O=C(c1ccc(O)cc1)c1ccc(O)c(O)c1O`, the call was inactive.
For the compound `COCCOCCOCCOCCO`, the result was inactive.
As for `OC[C@H](Cc1cccc(O)c1)[C@H](CO)Cc1cccc(O)c1`, the compound was classed as inactive.
In the case of `Cc1ccc2c(c1)OCC(=O)CO2`, the compound was classed as inactive.
Turning to `BrCCCCCBr`, the call was inactive.
With `O=C(O)Cc1cn(-c2ccccc2)nc1-c1ccc(Cl)cc1`, the result was inactive.
Still for that read-out and setting: under `C=CCCCCCCCCCCCC` stands “inactive”.
For `C[Si](C)(C)C`, the call was inactive.
Take `N[C@@H](CCC(=O)N[C@@H](CS)C(=O)NCC(=O)O)C(=O)O`: the cytotoxicity increase is -10% [at 15.8 µM].
Consider `CN(C)CCOCCO`, for which the outcome was inactive.
Regarding `Cc1cc(Cl)c(C)cc1Cl`, the result was inactive.
As for `Brc1ccc(-c2ccccc2)cc1`, the outcome was inactive.
Take `COc1cc(C(=S)N2CCOCC2)cc(OC)c1OC`: the compound was classed as inactive.

The values are drawn from PubChem BioAssay (Tox21).
